# The entries come from a sample that favours hits as a whole.
# RmlCD inh mix – RmlC and RmlD coupled enzyme inhibitors, primary screen, biochemical, 384-well, compound mixtures, retest; hit rate 0.39% among 110,000; RmlC/RmlD coupled enzyme inhibition, 384-well mixture HTS; AID 1532, 2009; inhibition, % at 5.5 µM; in the data active = inhibition above about 30%, passing the limit was not always enough
# RT RNaseH block – HIV-1 RT RNase H inhibitors, primary screen, biochemical, fluorescence. Gag-Pol polyprotein (Human immunodeficiency virus type 1 group M subtype B (isolate …. RT-RNase H RNA/DNA duplex cleavage. inhibition, % at 10 µM. hit rate 1.9% among 65,000. AID 565, 2006; in the data active = inhibition above about 50%
# RmlCD fluor art – counter-screen for RmlC/RmlD inhibitors: fluorescence artifact, dose response, artefact control, biochemical; shares compounds with RmlCD inh mix; RmlC/RmlD assay fluorescence artifact counter-screen; calls only; hit rate 96% among 360; AID 1696, 2009; call rule not given here;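 note: compound alone with no enzyme and no substrates present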
# Hits are given with their value; 0 = inactive; - = not tested or not shown; + = active, no number.
SMILES,RmlCD inh mix,RT RNaseH block,RmlCD fluor art
C=CCN(C(=O)COc1ccccc1)c1nnc(-c2ccncc2)s1,154,-,+
CN1CC2(Cc3c1ccc1ccccc31)C(=O)OC(C)(C)OC2=O,+,0,+
O=C(c1ccccc1)C1C(=O)c2ccccc2C1=O,0,0,-
O=[N+]([O-])c1cc(F)c(N2CCOCC2)cc1N1CCCCC1,0,-,-
COCCSc1ccccc1C(=O)Nc1cccnc1,0,-,-
CC1(C)C(=O)C2(CCCC2)C(=O)OC1c1ccco1 (configuration not stated),0,0,-
O=C1OCC2OC(O)C(O)C(O)C2OC(=O)c2cc(O)c(O)c(O)c2-c2c(O)c(O)c3oc(=O)c4c(c(O)c(O)c5oc(=O)c2c3c54)-c2c1cc(O)c(O)c2O (configuration not stated),35,-,+
C[C@]12CCC(=O)C=C1CC[C@@H]1[C@@H]2C(=O)C[C@]2(C)C(=O)CC[C@@H]12,0,-,-
O=C(NCc1ccc2[nH]c3c(c2c1)CCCC3)c1ccc(S(=O)(=O)N2CCCC2)cc1,0,-,-
COC(=O)CC(=O)CSc1nc(C)cc(C)c1C#N,121,0,+
CCOCCCn1c(C)nc2c(c1=O)c1nc3ccccc3nc1n2CCC1=CCCCC1,-,0,-
Cc1cc(NC(=O)CSc2nc3ccccc3c(=O)n2CCCC(=O)NCc2ccco2)n[nH]1,0,0,-
O=c1[nH]nnc2c1sc1nc(N3CCOCC3)c3c(c12)CCCC3,-,0,-
O=C(/C=C/NNC(=O)c1cccc(Br)c1)c1cccc(Br)c1,0,-,-
COc1cc(C(=O)ON=C2C(C)=CC(=O)C=C2C)cc(OC)c1OC,0,-,-
CNC(=O)Cc1csc2ccc(Cl)cc12,0,-,-
CCOC(=O)c1sc(Nc2ccccc2)nc1C,0,-,-
CNC(=O)c1ccc(Nc2nnc(C)c3ccccc23)cc1,0,-,-
Cc1ccc(-c2ccc(CCC(=O)O)o2)cc1,0,-,-
CCOC(=O)C1=C(C)N=c2s/c(=C3/C(=O)Nc4ccccc43)c(=O)n2C1c1ccc(C)cc1 (configuration not stated),0,-,-
COCCn1c(COC)nc2ccccc21,0,0,-
CCOC(=O)N1CCN(C(=O)c2ccc3nc4ccc(Cl)cc4c(=O)n3c2)CC1,48,0,+
Cc1nc2c(c(=O)n1CCC1=CCCCC1)c1nc3ccccc3nc1n2/N=C/c1ccccc1,0,-,+
CC(=O)n1nc(-c2ccccc2)nc1NCc1ccc(F)cc1,0,0,-
CCOC(=O)c1c(OCC)[nH]c2c1cc(O)c1ccccc12,0,0,-
SMILES,RmlCD inh mix,RT RNaseH block,RmlCD fluor art
COC(=O)c1sc2cnccc2c1N,34.2,0,+
COc1ccc(C2(NC(C)=O)CCN(C(=O)c3cccs3)CC2)cc1,0,-,-
Cc1ccccc1Cn1cnc2c([N+](=O)[O-])c(C)c(C)cc21,0,-,-
COC(=O)c1c(N)n(CCCN2CCOCC2)c2nc3ccccc3nc12,0,-,-
CC(C)OC(=O)CC(=O)CSc1nc2c(cc1C#N)CCCCCC2,+,-,+
COC(=O)c1ccc(N2C(=O)CC(NCc3ccccc3)C2=O)cc1 (configuration not stated),0,0,-
O=c1oc2cc(O)ccc2c2ccccc12,0,-,-
Cc1ccc2nc(NC(=O)c3cccc(-c4cc5ccccc5oc4=O)c3)sc2c1,41,-,+
COC(CNC(=O)c1coc2nc3ccccc3nc12)OC,-,-,0
COc1ccc(C(=O)n2nc(-c3ccco3)nc2SC)cc1OC,0,0,-
COc1ccc(-c2cc(C(F)(F)F)n3nc(N)nc3n2)cc1,75,-,+
CCOC(=O)c1sc(Nc2nc3c(OC)cccc3s2)nc1C,79.1,0,+
CS(=O)CSc1nc2c(cc1C#N)CCCC2 (configuration not stated),0,0,-
COC(=O)CON1C(=O)c2ccccc2C1=O,0,-,-
CCc1nnc(NC(=O)CSc2nc3c(cc2C#N)CCC3)s1,56,0,+
O=Cc1ccc(O)c(O)c1,0,-,-
Nc1c(C(=O)NCCN2CCOCC2)c2nc3ccccc3nc2n1Cc1ccco1,37.3,0,+
COc1ccc(-c2cc(C(F)(F)F)c(C#N)c(SCC(=O)Nc3nc(C)co3)n2)cc1,+,-,+
COc1ccc(NC(=O)C(Cc2ccccc2)NC(=O)c2ccco2)cc1OC (configuration not stated),0,0,-
Cc1cc(OC(=O)c2ccco2)c2c3c(c(=O)oc2c1)CCC3,0,0,-
CC(=O)N(Cc1cc(=O)[nH]c2ccccc12)c1ccccc1,0,0,-
CCOC(=O)CC(=O)CSc1nc2c(cc1C#N)CCCCCC2,64,0,+
C#CCNC(=O)C1=C[C@H](c2coc3ccccc3c2=O)C[C@H](OCCCCO)O1,0,-,-
Cc1ccc(CN(Cc2cccnc2)C(=O)CN2C(=O)COc3ccccc32)o1,0,0,-
CC1=C(C#N)C(c2cccnc2)C2=C(CCCC2=O)N1 (configuration not stated),32.1,-,+
SMILES,RmlCD inh mix,RT RNaseH block,RmlCD fluor art
Cc1ccc(N=c2ssnc2Cl)cc1,0,-,-
COc1ccc(Cc2nnc(-c3cccc(C)c3)o2)cc1OC,0,0,-
CCCc1cc(N2CCN(C(=O)c3ccco3)CC2)n2c(nc3ccccc32)c1C#N,39.1,-,+
COc1cccc(-n2nnnc2SCC(=O)c2cc(OC)ccc2OC)c1,38,0,+
CCCOc1ccc(N2C(=O)CC(NCc3ccncc3)C2=O)cc1 (configuration not stated),0,0,-
CC(NC(=O)NCC1CCCO1)(C(F)(F)F)C(F)(F)F (configuration not stated),0,0,-
Cc1coc(NC(=O)CSc2nc(-c3ccc(Cl)cc3)cc(C(F)(F)F)c2C#N)n1,0,-,-
Cc1ccc(-n2c(SCC(=O)N3CCOCC3)nnc2-c2ccncc2)cc1,0,0,-
Cc1nn(Cc2ccccc2)c(C)c1NC(=O)c1cc2nc(-c3ccco3)cc(C(F)(F)F)n2n1,0,0,-
CCOc1ncccc1C(=O)Nc1ccccc1C(=O)NCc1ccc2c(c1)OCO2,0,0,-
O=C(c1ccccc1F)N1CCC(N2CCCCCC2)CC1,0,0,-
CN(C)/C=C(/C(=O)c1ccccc1Cl)S(=O)(=O)c1ccccc1,0,-,-
Cn1c(=O)n(C)c2cc(S(=O)(=O)N3CCOCC3)ccc21,0,0,-
COc1ccc(-c2nc(C#N)c(NCCCN3CCOCC3)o2)cc1,-,0,-
COc1cccc(C=Nc2ccc3c(c2)OCCO3)c1O,-,0,-
CCCCn1c2nc3ccccc3nc2c2c(=N)oc(C)nc21,-,0,-
Cn1c(C(=O)N2CCc3ccccc3C2)cc2c(=O)n3ccccc3nc21,103,0,+
Cc1cc(C)c(S(=O)(=O)ON2C(=O)c3ccccc3C2=O)cc1C,146.4,-,+
COC(=O)c1cc(=O)nc2sc(-c3cccs3)nn12,39.4,0,+
COc1ccccc1-c1c(C)oc2c(CN3CCN(C)CC3)c(O)ccc2c1=O,43,0,+
COc1ccc(NC(=O)CSc2nc3sc(C)c(C)c3c(=O)n2Cc2ccco2)cc1,0,0,-
CCOC(=O)N1CCN(c2cc(N3CCN(CC)CC3)c(F)cc2[N+](=O)[O-])CC1C (configuration not stated),0,-,-
CCc1cc(=O)oc2c(C)c(O)c(CN(C)C)cc12,81.9,0,+
CCCCCn1c(=O)[nH]c2cc(C(=O)NCCCN3CCCCC3)ccc2c1=O,0,0,-
CCOC(=O)CNc1c(-c2ccc(F)cc2)nc2cnccn12,50.4,0,+
Cc1ccnc(N2CCCC(C(=O)Nc3nnc(C)s3)C2)n1 (configuration not stated),0,0,-
CCOc1ccccc1Oc1c(C)oc2c(CN3CCN(C)CC3)c(O)ccc2c1=O,0,0,-
CCn1c(C(=O)N2CCCC(C(=O)O)C2)cc2sccc21 (configuration not stated),0,0,-

# Screens (PubChem BioAssay)
